Article PMC9911399, “Two distinct binding modes provide the RNA-binding protein RbFox with extraordinary sequence specificity”
Where a chain is given by its changes, count along the chain named. Whole data set: some 16,000 sequences, median “ka relative to ugcaugu” near 0.096, cut for the highest 2% near 0.35. The sample holds the highest values, similar sequences and a random draw of the others, so the mix is not that of the screen.

T1: RBFOX1 RRM RbFoxmut (Fox-RRM*) (Homo sapiens, UniProt Q9NWB1 109-208, R118D;E147R;N151S;E152T)
T1 sequence: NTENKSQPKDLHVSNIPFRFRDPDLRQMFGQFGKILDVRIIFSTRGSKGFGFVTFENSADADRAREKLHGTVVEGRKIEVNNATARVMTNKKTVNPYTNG

B1: GCUAGGC (DNA:RNA)
RNA: GGGAGACCGGAAUUCAGAUUGUCCGCUAGGCUUAAAUCCCGUCGUAGCCACCA
DNA 1: CAATCTGAATTCCGGTCTCCC
DNA 2: TGGTGGCTACGACGGGATT
B2: UGCACAU (DNA:RNA)
RNA: B1 RNA with G25U, C26G, U27C, G29C, G30A, C31U
DNA 1: CAATCTGAATTCCGGTCTCCC
DNA 2: TGGTGGCTACGACGGGATT
B3: GACAGGU (DNA:RNA)
RNA: B1 RNA with C26A, U27C, C31U
DNA 1: CAATCTGAATTCCGGTCTCCC
DNA 2: TGGTGGCTACGACGGGATT
B4: AGUUAAU (DNA:RNA)
RNA: B1 RNA with G25A, C26G, A28U, G29A, G30A, C31U
DNA 1: CAATCTGAATTCCGGTCTCCC
DNA 2: TGGTGGCTACGACGGGATT
B5: UCGUGUC (DNA:RNA)
RNA: B1 RNA with G25U, U27G, A28U, G30U
DNA 1: CAATCTGAATTCCGGTCTCCC
DNA 2: TGGTGGCTACGACGGGATT
B6: CUUGUCC (DNA:RNA)
RNA: B1 RNA with G25C, C26U, A28G, G29U, G30C
DNA 1: CAATCTGAATTCCGGTCTCCC
DNA 2: TGGTGGCTACGACGGGATT
B7: UCGCGUG (DNA:RNA)
RNA: B1 RNA with G25U, U27G, A28C, G30U, C31G
DNA 1: CAATCTGAATTCCGGTCTCCC
DNA 2: TGGTGGCTACGACGGGATT
B8: CCUUGUC (DNA:RNA)
RNA: B1 RNA with G25C, A28U, G30U
DNA 1: CAATCTGAATTCCGGTCTCCC
DNA 2: TGGTGGCTACGACGGGATT
B9: UUGUGUC (DNA:RNA)
RNA: B1 RNA with G25U, C26U, U27G, A28U, G30U
DNA 1: CAATCTGAATTCCGGTCTCCC
DNA 2: TGGTGGCTACGACGGGATT
B10: UCGCGUC (DNA:RNA)
RNA: B1 RNA with G25U, U27G, A28C, G30U
DNA 1: CAATCTGAATTCCGGTCTCCC
DNA 2: TGGTGGCTACGACGGGATT
B11: UUGUCCC (DNA:RNA)
RNA: B1 RNA with G25U, C26U, U27G, A28U, G29C, G30C
DNA 1: CAATCTGAATTCCGGTCTCCC
DNA 2: TGGTGGCTACGACGGGATT
B12: UUGUGUG (DNA:RNA)
RNA: B1 RNA with G25U, C26U, U27G, A28U, G30U, C31G
DNA 1: CAATCTGAATTCCGGTCTCCC
DNA 2: TGGTGGCTACGACGGGATT
B13: UUGGGUG (DNA:RNA)
RNA: B1 RNA with G25U, C26U, U27G, A28G, G30U, C31G
DNA 1: CAATCTGAATTCCGGTCTCCC
DNA 2: TGGTGGCTACGACGGGATT
B14: GUGUGUC (DNA:RNA)
RNA: B1 RNA with C26U, U27G, A28U, G30U
DNA 1: CAATCTGAATTCCGGTCTCCC
DNA 2: TGGTGGCTACGACGGGATT
B15: UUGGGAA (DNA:RNA)
RNA: B1 RNA with G25U, C26U, U27G, A28G, G30A, C31A
DNA 1: CAATCTGAATTCCGGTCTCCC
DNA 2: TGGTGGCTACGACGGGATT
B16: UUGGGGG (DNA:RNA)
RNA: B1 RNA with G25U, C26U, U27G, A28G, C31G
DNA 1: CAATCTGAATTCCGGTCTCCC
DNA 2: TGGTGGCTACGACGGGATT
B17: AUGACGA (DNA:RNA)
RNA: B1 RNA with G25A, C26U, U27G, G29C, C31A
DNA 1: CAATCTGAATTCCGGTCTCCC
DNA 2: TGGTGGCTACGACGGGATT
B18: UACCUCG (DNA:RNA)
RNA: GGGAGACCGGAAUUCAGAUUGUCCUACCUCGUUAAAUCCCGUCGUAGCCACCA
DNA 1: CAATCTGAATTCCGGTCTCCC
DNA 2: TGGTGGCTACGACGGGATT
B19: UUUCACA (DNA:RNA)
RNA: B18 RNA with A26U, C27U, U29A, G31A
DNA 1: CAATCTGAATTCCGGTCTCCC
DNA 2: TGGTGGCTACGACGGGATT
B20: AGUUGGC (DNA:RNA)
RNA: B1 RNA with G25A, C26G, A28U
DNA 1: CAATCTGAATTCCGGTCTCCC
DNA 2: TGGTGGCTACGACGGGATT
B21: AAGCUUU (DNA:RNA)
RNA: B18 RNA with U25A, C27G, C30U, G31U
DNA 1: CAATCTGAATTCCGGTCTCCC
DNA 2: TGGTGGCTACGACGGGATT
B22: GACCGCU (DNA:RNA)
RNA: B18 RNA with U25G, U29G, G31U
DNA 1: CAATCTGAATTCCGGTCTCCC
DNA 2: TGGTGGCTACGACGGGATT
B23: GCCGCGG (DNA:RNA)
RNA: B1 RNA with U27C, A28G, G29C, C31G
DNA 1: CAATCTGAATTCCGGTCTCCC
DNA 2: TGGTGGCTACGACGGGATT
B24: CCUACUC (DNA:RNA)
RNA: B1 RNA with G25C, G29C, G30U
DNA 1: CAATCTGAATTCCGGTCTCCC
DNA 2: TGGTGGCTACGACGGGATT
B25: GAUUGUG (DNA:RNA)
RNA: B1 RNA with C26A, A28U, G30U, C31G
DNA 1: CAATCTGAATTCCGGTCTCCC
DNA 2: TGGTGGCTACGACGGGATT
B26: GCGAUUG (DNA:RNA)
RNA: B1 RNA with U27G, G29U, G30U, C31G
DNA 1: CAATCTGAATTCCGGTCTCCC
DNA 2: TGGTGGCTACGACGGGATT
B27: GCGAACG (DNA:RNA)
RNA: B1 RNA with U27G, G29A, G30C, C31G
DNA 1: CAATCTGAATTCCGGTCTCCC
DNA 2: TGGTGGCTACGACGGGATT
B28: GCGAACC (DNA:RNA)
RNA: B1 RNA with U27G, G29A, G30C
DNA 1: CAATCTGAATTCCGGTCTCCC
DNA 2: TGGTGGCTACGACGGGATT
B29: GCGAAUG (DNA:RNA)
RNA: B1 RNA with U27G, G29A, G30U, C31G
DNA 1: CAATCTGAATTCCGGTCTCCC
DNA 2: TGGTGGCTACGACGGGATT
B30: GAACGUC (DNA:RNA)
RNA: B1 RNA with C26A, U27A, A28C, G30U
DNA 1: CAATCTGAATTCCGGTCTCCC
DNA 2: TGGTGGCTACGACGGGATT
B31: GCGACCG (DNA:RNA)
RNA: B1 RNA with U27G, G29C, G30C, C31G
DNA 1: CAATCTGAATTCCGGTCTCCC
DNA 2: TGGTGGCTACGACGGGATT
B32: GAAUGUG (DNA:RNA)
RNA: B1 RNA with C26A, U27A, A28U, G30U, C31G
DNA 1: CAATCTGAATTCCGGTCTCCC
DNA 2: TGGTGGCTACGACGGGATT
B33: GCGCGAA (DNA:RNA)
RNA: B1 RNA with U27G, A28C, G30A, C31A
DNA 1: CAATCTGAATTCCGGTCTCCC
DNA 2: TGGTGGCTACGACGGGATT
B34: GCGAAUC (DNA:RNA)
RNA: B1 RNA with U27G, G29A, G30U
DNA 1: CAATCTGAATTCCGGTCTCCC
DNA 2: TGGTGGCTACGACGGGATT
B35: CGAUGUG (DNA:RNA)
RNA: B1 RNA with G25C, C26G, U27A, A28U, G30U, C31G
DNA 1: CAATCTGAATTCCGGTCTCCC
DNA 2: TGGTGGCTACGACGGGATT
B36: GCGAAUU (DNA:RNA)
RNA: B1 RNA with U27G, G29A, G30U, C31U
DNA 1: CAATCTGAATTCCGGTCTCCC
DNA 2: TGGTGGCTACGACGGGATT

Target: T1, RBFOX1 RRM RbFoxmut (Fox-RRM*)
Test: EMSA; HiTS-Eq, 1 nM pool, 10 min; buffer printed only for the single-RNA assays: 10 mM Tris pH 7.5, 150 mM NaCl, 3.4 mM EDTA, 0.001% NP-40, 30 C
Conditions: tags: His6 N-terminal (pET28a); label: 5' 32P
How it was run: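 Purified RbFox RRM, wild type or mutant, was incubated for 10 min in 50 µL with 1 nM of a 5′-radiolabelled RNA pool carrying 7 randomized nucleotides, whose flanks were annealed to DNA oligonucleotides, over a series of increasing protein concentrations. Unbound RNA was resolved on 8% native PAGE, cut out, reverse-transcribed, barcoded by PCR and sequenced on an Illumina HiSeq 2500. Relative association constants were derived from changes in read counts for each RNA species versus the control reaction and normalised to the cognate motif.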

| Binder | binding signal |
| --- | --- |
| B1 | 0.0891 KA relative to UGCAUGU |
| B2 | 0.0893 KA relative to UGCAUGU |
| B3 | 0.0716 KA relative to UGCAUGU |
| B4 | 0.0918 KA relative to UGCAUGU |
| B5 | 0.359 KA relative to UGCAUGU |
| B6 | 0.107 KA relative to UGCAUGU |
| B7 | 0.153 KA relative to UGCAUGU |
| B8 | 0.226 KA relative to UGCAUGU |
| B9 | 0.357 KA relative to UGCAUGU |
| B10 | 0.145 KA relative to UGCAUGU |
| B11 | 0.0731 KA relative to UGCAUGU |
| B12 | 0.491 KA relative to UGCAUGU |
| B13 | 0.373 KA relative to UGCAUGU |
| B14 | 0.329 KA relative to UGCAUGU |
| B15 | 0.14 KA relative to UGCAUGU |
| B16 | 0.0724 KA relative to UGCAUGU |
| B17 | 0.0609 KA relative to UGCAUGU |
| B18 | 0.107 KA relative to UGCAUGU |

| Binder | binding signal |
| --- | --- |
| B19 | 0.0896 KA relative to UGCAUGU |
| B20 | 0.107 KA relative to UGCAUGU |
| B21 | 0.0764 KA relative to UGCAUGU |
| B22 | 0.0966 KA relative to UGCAUGU |
| B23 | 0.0996 KA relative to UGCAUGU |
| B24 | 0.0423 KA relative to UGCAUGU |
| B25 | 0.249 KA relative to UGCAUGU |
| B26 | 0.206 KA relative to UGCAUGU |
| B27 | 0.354 KA relative to UGCAUGU |
| B28 | 0.0798 KA relative to UGCAUGU |
| B29 | 1.44 KA relative to UGCAUGU |
| B30 | 0.102 KA relative to UGCAUGU |
| B31 | 0.111 KA relative to UGCAUGU |
| B32 | 1.27 KA relative to UGCAUGU |
| B33 | 0.104 KA relative to UGCAUGU |
| B34 | 0.385 KA relative to UGCAUGU |
| B35 | 0.151 KA relative to UGCAUGU |
| B36 | 0.113 KA relative to UGCAUGU |
